Experimental data as given in the supplement of paper PMC11732987, “Enantioselective OTUD7B fragment discovery through chemoproteomics screening and high-throughput optimisation” (Communications Chemistry, 2025).

Columns and labels:
Test in all cases: log2 ratio of Biotin-Ahx-Ub-VS probe labelling (fragment/DMSO); higher = less target engagement (more negative = stronger competition), active = hit call of the paper (q ≤ 0.05, log2 ratio ≤ -1)
Details in all cases: compound concentration: 200 uM; treatment time: 3 h
[1] = biological target: T1, OTUD6B (UniProt Q8N6M0)
T1 sequence (whole entry): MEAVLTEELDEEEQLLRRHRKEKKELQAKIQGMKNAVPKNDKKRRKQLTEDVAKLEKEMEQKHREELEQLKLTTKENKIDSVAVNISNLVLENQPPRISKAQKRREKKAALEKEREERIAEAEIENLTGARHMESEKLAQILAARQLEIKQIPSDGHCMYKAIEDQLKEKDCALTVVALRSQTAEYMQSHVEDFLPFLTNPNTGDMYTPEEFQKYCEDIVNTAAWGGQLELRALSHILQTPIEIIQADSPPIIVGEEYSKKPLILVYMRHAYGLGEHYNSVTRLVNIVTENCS
How it was run: (§1)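 Fragment (200 µM) or vehicle was incubated for 3 h with triplicate HEK293T lysate samples of 495 µg, which were then treated with Biotin-Ahx-Ub-VS at 0.5 µM final for 1 h. Labelled DUBs were enriched on NeutrAvidin, digested with LysC and trypsin, and analysed by diaPASEF LC-MS/MS. Values are average log2 fragment/vehicle ratios from an unpaired t-test on global-median-normalised Spectronaut label-free quantities, using proteins with ≥2 unique peptides.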

[2] = biological target: T2, OTUD7B (UniProt Q6GQQ9)
T2 sequence (whole entry): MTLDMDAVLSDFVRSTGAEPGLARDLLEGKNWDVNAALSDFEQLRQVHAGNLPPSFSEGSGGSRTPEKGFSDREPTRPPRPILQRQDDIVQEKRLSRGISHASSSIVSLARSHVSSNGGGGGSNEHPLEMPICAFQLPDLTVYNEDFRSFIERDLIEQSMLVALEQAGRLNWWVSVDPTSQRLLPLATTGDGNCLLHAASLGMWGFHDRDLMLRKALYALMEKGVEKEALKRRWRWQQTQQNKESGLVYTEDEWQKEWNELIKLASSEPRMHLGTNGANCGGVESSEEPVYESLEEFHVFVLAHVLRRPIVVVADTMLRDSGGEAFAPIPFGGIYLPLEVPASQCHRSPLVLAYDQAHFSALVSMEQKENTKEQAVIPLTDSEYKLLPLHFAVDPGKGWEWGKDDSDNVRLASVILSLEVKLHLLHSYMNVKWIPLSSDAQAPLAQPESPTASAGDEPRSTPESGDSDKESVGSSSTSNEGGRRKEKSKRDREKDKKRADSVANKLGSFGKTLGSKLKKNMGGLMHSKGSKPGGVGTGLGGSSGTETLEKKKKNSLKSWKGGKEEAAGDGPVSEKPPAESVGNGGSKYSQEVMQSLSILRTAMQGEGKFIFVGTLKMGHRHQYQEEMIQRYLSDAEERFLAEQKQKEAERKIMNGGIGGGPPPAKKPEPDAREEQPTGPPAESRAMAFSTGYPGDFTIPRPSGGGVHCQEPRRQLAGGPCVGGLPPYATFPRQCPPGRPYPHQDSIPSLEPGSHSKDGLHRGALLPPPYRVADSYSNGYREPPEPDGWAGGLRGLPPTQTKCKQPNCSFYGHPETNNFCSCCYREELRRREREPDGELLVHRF
How it was run: as §1

[3] = biological target: PRPF8 (UniProt Q6P2Q9)
How it was run: as §1

[4] = biological target: T3, PSMD7 (UniProt P51665)
T3 sequence (whole entry): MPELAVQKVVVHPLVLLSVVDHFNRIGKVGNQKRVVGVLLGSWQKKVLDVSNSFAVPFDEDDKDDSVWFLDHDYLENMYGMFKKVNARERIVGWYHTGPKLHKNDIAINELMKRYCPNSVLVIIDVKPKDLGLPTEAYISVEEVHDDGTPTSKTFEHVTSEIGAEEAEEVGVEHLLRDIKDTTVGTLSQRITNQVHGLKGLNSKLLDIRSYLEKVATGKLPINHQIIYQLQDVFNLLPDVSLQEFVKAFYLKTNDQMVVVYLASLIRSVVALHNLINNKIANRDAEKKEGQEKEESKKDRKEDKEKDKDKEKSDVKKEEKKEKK
How it was run: as §1

[5] = biological target: UCHL1 (UniProt P09936)
How it was run: as §1

[6] = biological target: T4, UCHL3 (UniProt P15374)
T4 sequence (whole entry): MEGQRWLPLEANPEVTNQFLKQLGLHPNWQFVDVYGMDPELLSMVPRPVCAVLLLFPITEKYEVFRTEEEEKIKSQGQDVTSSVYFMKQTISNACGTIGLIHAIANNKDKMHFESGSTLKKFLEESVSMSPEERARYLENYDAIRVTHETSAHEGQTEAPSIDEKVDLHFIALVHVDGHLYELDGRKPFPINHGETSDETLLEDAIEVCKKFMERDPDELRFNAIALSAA
How it was run: as §1

[7] = biological target: T5, UCHL5 (UniProt Q9Y5K5)
T5 sequence (whole entry): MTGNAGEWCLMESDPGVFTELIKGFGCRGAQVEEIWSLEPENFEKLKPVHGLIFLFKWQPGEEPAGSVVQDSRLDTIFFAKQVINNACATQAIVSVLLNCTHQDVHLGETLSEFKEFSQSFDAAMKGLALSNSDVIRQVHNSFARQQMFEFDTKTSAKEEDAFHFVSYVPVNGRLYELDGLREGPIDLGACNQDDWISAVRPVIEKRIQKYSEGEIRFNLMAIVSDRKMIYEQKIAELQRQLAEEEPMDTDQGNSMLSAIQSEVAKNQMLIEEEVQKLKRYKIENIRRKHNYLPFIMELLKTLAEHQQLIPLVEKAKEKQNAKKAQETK
How it was run: as §1

[8] = biological target: USP10 (UniProt Q14694)
How it was run: as §1

[9] = biological target: T6, USP15 (UniProt Q9Y4E8)
T6 sequence (whole entry): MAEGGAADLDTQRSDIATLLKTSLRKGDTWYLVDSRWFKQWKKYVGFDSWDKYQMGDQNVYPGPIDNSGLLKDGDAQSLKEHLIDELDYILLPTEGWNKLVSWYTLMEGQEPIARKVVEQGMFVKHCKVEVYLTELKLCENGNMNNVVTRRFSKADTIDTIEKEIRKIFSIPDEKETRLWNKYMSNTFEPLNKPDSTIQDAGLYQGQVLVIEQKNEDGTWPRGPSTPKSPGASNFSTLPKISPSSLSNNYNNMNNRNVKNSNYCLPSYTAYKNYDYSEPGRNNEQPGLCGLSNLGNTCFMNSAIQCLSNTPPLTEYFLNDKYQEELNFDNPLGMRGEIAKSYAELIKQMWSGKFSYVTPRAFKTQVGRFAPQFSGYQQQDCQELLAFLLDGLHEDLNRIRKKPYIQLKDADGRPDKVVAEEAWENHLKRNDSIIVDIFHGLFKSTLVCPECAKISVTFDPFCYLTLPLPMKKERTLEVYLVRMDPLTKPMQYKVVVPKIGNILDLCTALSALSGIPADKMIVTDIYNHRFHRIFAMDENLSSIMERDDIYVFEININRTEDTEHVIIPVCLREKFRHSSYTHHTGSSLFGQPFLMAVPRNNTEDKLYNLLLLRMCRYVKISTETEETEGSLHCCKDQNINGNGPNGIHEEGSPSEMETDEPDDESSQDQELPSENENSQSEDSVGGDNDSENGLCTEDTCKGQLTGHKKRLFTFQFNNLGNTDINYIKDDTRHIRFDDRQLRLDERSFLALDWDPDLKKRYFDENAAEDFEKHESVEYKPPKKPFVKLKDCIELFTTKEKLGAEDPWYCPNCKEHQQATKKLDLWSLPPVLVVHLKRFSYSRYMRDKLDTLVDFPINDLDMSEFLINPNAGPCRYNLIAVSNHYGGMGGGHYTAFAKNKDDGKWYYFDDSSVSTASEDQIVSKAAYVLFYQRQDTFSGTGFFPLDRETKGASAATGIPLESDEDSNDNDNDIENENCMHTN
How it was run: as §1

[10] = biological target: USP16 (UniProt Q9Y5T5)
How it was run: as §1

Measured: log2 ratio of Biotin-Ahx-Ub-VS probe labelling

Chain of USP10 (Q14694 whole entry): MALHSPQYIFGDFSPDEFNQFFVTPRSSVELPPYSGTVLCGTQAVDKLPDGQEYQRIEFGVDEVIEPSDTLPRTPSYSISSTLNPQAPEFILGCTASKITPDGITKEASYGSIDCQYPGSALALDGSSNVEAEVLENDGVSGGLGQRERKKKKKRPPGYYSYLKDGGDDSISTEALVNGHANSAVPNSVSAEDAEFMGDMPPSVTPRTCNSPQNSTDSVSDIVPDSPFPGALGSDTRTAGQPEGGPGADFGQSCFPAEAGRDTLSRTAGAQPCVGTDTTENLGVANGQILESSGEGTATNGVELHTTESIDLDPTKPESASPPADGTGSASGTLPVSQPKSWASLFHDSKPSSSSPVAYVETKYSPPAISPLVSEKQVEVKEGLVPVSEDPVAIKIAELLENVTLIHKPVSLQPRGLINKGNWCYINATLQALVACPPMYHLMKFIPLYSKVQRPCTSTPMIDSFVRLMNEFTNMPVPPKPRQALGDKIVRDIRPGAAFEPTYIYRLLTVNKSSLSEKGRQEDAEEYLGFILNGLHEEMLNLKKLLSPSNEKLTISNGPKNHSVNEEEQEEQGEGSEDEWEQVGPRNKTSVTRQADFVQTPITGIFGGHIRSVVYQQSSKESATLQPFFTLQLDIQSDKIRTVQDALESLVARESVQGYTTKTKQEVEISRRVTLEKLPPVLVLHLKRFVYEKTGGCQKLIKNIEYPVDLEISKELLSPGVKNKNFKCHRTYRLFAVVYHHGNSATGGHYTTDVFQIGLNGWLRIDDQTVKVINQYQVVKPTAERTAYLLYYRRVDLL
Chain of UCHL1 (P09936 whole entry, looked up): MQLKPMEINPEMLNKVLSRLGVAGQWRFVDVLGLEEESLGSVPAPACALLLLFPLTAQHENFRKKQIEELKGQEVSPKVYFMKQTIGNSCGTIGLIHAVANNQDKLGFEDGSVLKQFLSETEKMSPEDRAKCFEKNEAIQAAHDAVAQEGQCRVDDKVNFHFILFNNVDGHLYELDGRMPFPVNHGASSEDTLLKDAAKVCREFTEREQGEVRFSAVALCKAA
Chain of USP16 (Q9Y5T5 whole entry, looked up): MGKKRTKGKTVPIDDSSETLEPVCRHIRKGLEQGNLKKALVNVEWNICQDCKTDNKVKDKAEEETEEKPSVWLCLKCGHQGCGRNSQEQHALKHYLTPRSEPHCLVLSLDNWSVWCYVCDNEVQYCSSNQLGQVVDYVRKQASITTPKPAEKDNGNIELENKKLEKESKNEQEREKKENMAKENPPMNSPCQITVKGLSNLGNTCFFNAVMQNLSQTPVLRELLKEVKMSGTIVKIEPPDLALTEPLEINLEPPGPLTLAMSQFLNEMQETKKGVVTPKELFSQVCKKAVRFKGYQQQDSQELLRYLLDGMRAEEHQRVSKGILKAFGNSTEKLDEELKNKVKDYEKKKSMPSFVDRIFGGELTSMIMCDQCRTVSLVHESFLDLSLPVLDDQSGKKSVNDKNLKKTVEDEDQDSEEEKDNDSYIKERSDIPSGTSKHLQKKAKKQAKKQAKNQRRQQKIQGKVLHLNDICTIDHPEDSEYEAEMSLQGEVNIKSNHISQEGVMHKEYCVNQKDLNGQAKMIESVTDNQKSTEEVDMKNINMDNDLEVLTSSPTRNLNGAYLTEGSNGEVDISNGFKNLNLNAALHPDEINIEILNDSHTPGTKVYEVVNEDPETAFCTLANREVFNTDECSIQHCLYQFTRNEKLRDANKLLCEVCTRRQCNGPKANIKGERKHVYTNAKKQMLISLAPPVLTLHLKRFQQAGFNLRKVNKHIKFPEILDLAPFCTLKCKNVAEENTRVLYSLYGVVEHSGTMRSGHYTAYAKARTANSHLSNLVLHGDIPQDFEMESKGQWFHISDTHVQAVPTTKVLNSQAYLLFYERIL

C#Cc1cccc(NC(=O)CCl)c1
inactive: [1] -0.196 | [3] 0.296 | [4] -0.0915 | [7] -0.324 | [8] -0.0542 | [9] -0.414 | [10] -0.23
active: [2] -1.43 | [5] -1.61 | [6] -1.39
